Assay results taken from PubChem BioAssay (NCATS).
Inconclusive results are not listed. Activity calls are given as the source filed them. Calls come from the whole dose curve; as a rule, active = well fitted cell-killing curve with a large enough effect; inconclusive = small, poorly fitted or top-dose-only effect, or effect the other way; inactive = no such curve, though single readings can be large or run the other way.

Assay: Quantitative High-Throughput drug screen in 47 multiple myeloma cell lines against the NCATS MIPE library collection: PCM6_Riken cell viability assay (AID 1919870); note: nearly all actives have a fitted effect of over 30% in size
Conditions: CellTiter-Glo ATP, 48 h; series mostly up to 45.8 µM
Description: PI: Beverly A. Mock Ph.D.
Laboratory of Cancer Biology and Genetics,
Center for Cancer Research, National Cancer Institute,
National Institute of Health, Bethesda, Maryland
Drug resistance and disease progression are common in multiple myeloma (MM) patients, underscoring the need for new therapeutic combinations. […] We hypothesized that effective combinations would reduce MYC expression and enhance p16 activity. […] These preclinical data identify potentially useful drug combinations for evaluation in drug-resistant MM and reveal potential mechanisms of combined drug sensitivity.
Described herein is the primary MIPE qHTS used to cherrypick compounds. Validated compounds were then further tested for potential synergistic activiy.
[1] Peat TJ, Gaikwad SM, Dubois W, Gyabaah-Kessie N, Zhang S, Gorjifard S, Phyo Z, Andres M, Hughitt VK, Simpson RM, Miller MA, Girvin AT, Taylor A, Williams D, D'Antonio N, Zhang Y, Rajagopalan A, Flietner E, Wilson K, Zhang X, Shinn P, Klumpp-Thomas C, McKnight C, Itkin Z, Chen L, Kazandijian D, Zhang J, Michalowski AM, Simmons JK, Keats J, Thomas CJ, Mock BA. Drug combinations identified by high-throughput screening promote cell cycle transition and upregulate Smad pathways in myeloma. Cancer Lett. 2023 Aug 1;568:216284. doi: 10.1016/j.canlet.2023.216284. Epub 2023 Jun 24. PMID: 37356470; PMCID: PMC10408729.
SEQUENCE No. (e.g., 1, 2, 3, etc.); […] (e.g., Cells, Incubation, Reagent, etc.); VALUE and DESCRIPTION.
1; Cells; 5 uL; white, solid bottom 1536-well Greiner assay plate.
2; Compounds; 23 nL; Kalypsis pin tool (Wako USA) equipped with a 1536-well pin head to transfer to the assay plates.
3; Incubation; 48 hours; 37C incubation.
4; Reagent;5uL; CellTiter Glo (Promega).
5; Detector; 425V; Luminescence; Viewlux PerkinElmer.
NOTES (numbers refer to Sequence numbers above)
1. The cell-based screening methods employed in this study were like those previously published. Briefly, the corresponding myeloma cell lines were screened in 1,536-well plates with 500 cells, 5-uL per well for inhibition of cell viability (assessed by measuring ATP levels with CellTiterGlo).
2. NCATS MIPE 4.0 library of approved and investigational drugs were added using the Kalypsis pin tool. Wells treated with DMSO only for 100% viability and media only for 0% viability were used as controls.
3. The assay plates were covered and incubated for 48 hours in a 37C, 5% CO2 incubator with controlled humidity.
4. After 48 hours, CellTilter-GloTM luminescent substrate mix (Promega) reagent was added to the assay plate and plates we incubated for 5 min at room temperature.
5. Signal was measured as median relative luminescence units on a ViewLux (PerkinElmer) multiplate reader.
[1] Heske CM, Davis MI, Baumgart JT, Wilson K, Gormally MV, Chen L, Zhang X, Ceribelli M, Duveau DY, Guha R, Ferrer M, Arnaldez FI, Ji J, Tran HL, Zhang Y, Mendoza A, Helman LJ, Thomas CJ. Matrix Screen Identifies Synergistic Combination of PARP Inhibitors and Nicotinamide Phosphoribosyltransferase (NAMPT) Inhibitors in Ewing Sarcoma. Clin Cancer Res. 2017 Dec 1;23(23):7301-7311. doi: 10.1158/1078-0432.CCR-17-1121. Epub 2017 Sep 12. PMID: 28899971; PMCID: PMC6636827.
Potency is the fitted concentration of half-maximal effect.

| Structure (SMILES) | Potency |
| --- | --- |
| CC(C)c1noc(N2CCC(COc3ccc(-c4ccc(S(C)(=O)=O)cc4)nc3)CC2)n1 | 4.69 µM (active) |
| COC(=O)C1=C(C)NC(C)=C(C(=O)OCCN2CCN(C(c3ccccc3)c3ccccc3)CC2)C1c1cccc([N+](=O)[O-])c1 (stereo not given) | inactive |
| CC[C@H](CO)Nc1nc(NCc2ccccc2)c2ncn(C(C)C)c2n1 | 9.35 µM (active) |
| O=C(CCCCCCNC(=O)c1cnc(N(c2ccccc2)c2ccccc2)nc1)NO | 9.35 µM (active) |
| O=C(O)C1(Cc2cccc(Nc3nccs3)n2)CCC(Oc2cccc(Cl)c2F)CC1 (stereo not given) | 0.418 µM (active) |
| COc1cc2ncnc(Nc3ccc(F)c(Cl)c3)c2cc1NC(=O)C=CCN1CCCCC1 | 3.32 µM (active) |
| Cn1c(CNc2ccc(C(=N)N)cc2)nc2cc(C(=O)N(CCC(=O)O)c3ccccn3)ccc21 | inactive |
| CNc1nccc(-c2cccnc2Oc2cc(C(=O)Nc3cccc(C(F)(F)F)c3)ccc2C)n1 | 4.18 µM (active) |
| CCc1c2c(nc3ccc(O)cc13)-c1cc3c(c(=O)n1C2)COC(=O)[C@]3(O)CC | 0.296 µM (active) |
| O=C(Nc1cn[nH]c1-c1nc2ccc(CN3CCOCC3)cc2[nH]1)NC1CC1 | 2.64 µM (active) |
| COc1ccc(C=Cc2cc(OC)c(OC)c(OC)c2)cc1O | inactive |
| Cc1cc(Nc2cc(CN3CCOCC3)c3nc(C)c(Cc4ccc(Cl)cc4F)n3n2)n[nH]1 | 16.6 µM (active) |
| Cc1ccc(C(N)=O)cc1Nc1nccc(-c2cn(C(C)C)c3cnccc23)n1 | 2.09 µM (active) |
| CCN1CCN(CC(=O)Nc2ccc(-c3cccc4c(=O)cc(N5CCOCC5)oc34)c3sc4ccccc4c23)CC1 | 1.48 µM (active) |
| OCc1ccc(-c2ccc(-c3ccc(CO)s3)o2)s1 | 7.43 µM (active) |
| O=C(Nc1cc(C(F)(F)F)cc(C(F)(F)F)c1)c1cc(Cl)ccc1O | 1.32 µM (active) |
| CC(C)c1nn(-c2c(Cl)cccc2Cl)c2nc(Cc3ccc(OCCO)cc3)[nH]c(=O)c12 | 0.0469 µM (active) |
| CNC(=O)c1ccccc1Nc1nc(Nc2ccc(N3CCOCC3)cc2OC)ncc1Cl | 10.5 µM (active) |
| Cc1cc(Nc2ncnc3ccc(-c4ccc(CNCCS(C)(=O)=O)o4)cc23)ccc1Oc1ccn2ncnc2c1 | 16.6 µM (active) |
| Nc1ccc(S(=O)(=O)Nc2ncccn2)cc1 | inactive |

| Structure (SMILES) | Potency |
| --- | --- |
| COc1cc2c(NC3CCN(C(C)C)CC3)nc(C3CCCCC3)nc2cc1OCCCN1CCCC1 | 3.32 µM (active) |
| CNC(=O)CN1CCC(Oc2cc3c(Nc4cccc(Cl)c4F)ncnc3cc2OC)CC1 | 0.0235 µM (active) |
| O=C(NCCS(=O)(=O)c1ccc(C(F)(F)F)cn1)c1ccc(Cl)cc1 | inactive |
| COCCn1c2c([n+](Cc3cnccn3)c1C)C(=O)c1ccccc1C2=O | 0.0235 µM (active) |
| O=c1[nH]nc(Sc2ncc([N+](=O)[O-])s2)n1-c1ccc2c(c1)OCCO2 | 1.48 µM (active) |
| C=C1C(=CC=C2CCC[C@]3(C)[C@@H]([C@H](C)C=C[C@H](C)C(C)C)CC[C@@H]23)C[C@@H](O)C[C@@H]1O | 1.32 µM (active) |
| Nc1cccc(-c2cc3c(Oc4cccc(O)c4)ncnc3[nH]2)c1 | 16.6 µM (active) |
| CCOc1cc2ncc(C#N)c(Nc3ccc(F)c(Cl)c3)c2cc1NC(=O)C=CCN(C)C | 1.66 µM (active) |
| Clc1ccc2ncc(-c3cccc(NC4CNC4)n3)n2c1 | 18.7 µM (active) |
| CC=C1NC(=O)[C@H]2CSSCCC=C[C@H](CC(=O)N[C@H](C(C)C)C(=O)N2)OC(=O)[C@H](C(C)C)NC1=O | 0.001 µM (active) |
| CC1COC2(CCN(c3nc(=O)c4cc(C(F)(F)F)cc([N+](=O)[O-])c4s3)CC2)O1 (stereo not given) | inactive |
| COc1cc2c(Nc3ccc(NC(=O)c4ccccc4)cc3)ncnc2cc1OCCCN1CCOCC1 | 16.6 µM (active) |
| CC(C)c1ccccc1Cc1cc(C(=O)Nc2ccc(S(=O)(=O)c3ccccc3C(C)(C)C)cc2)c(O)c(O)c1O | 7.43 µM (active) |
| Cc1[nH]nc2ccc(-c3cncc(OC[C@@H](N)Cc4ccccc4)c3)cc12 | 0.526 µM (active) |
| O=C(c1cncc(Br)c1)N1CCC(N2CCCC2)CC1 | inactive |
| COc1cc(=C2C=c3ccccc3=N2)[nH]c1=Cc1[nH]c(C)cc1C | 5.9 µM (active) |
| Cc1ccc(C(=O)Nc2ccc(CN3CCN(C)CC3)c(C(F)(F)F)c2)cc1C#Cc1cnc2cccnn12 | 1.18 µM (active) |
| C[C@@H](Oc1cc(-c2cnn(C3CCNCC3)c2)cnc1N)c1c(Cl)ccc(F)c1Cl | 14.8 µM (active) |
| COc1c(N2C[C@@H]3CCCN[C@H]3C2)c(F)cc2c(=O)c(C(=O)O)cn(C3CC3)c12 | inactive |
| CCS(=O)(=O)c1cccc(-c2cc(C(=O)NC3CCN(C)CC3)c(C)c3[nH]c4ncc(C)cc4c23)c1 | 1.66 µM (active) |
